Our source for the growth values is PubChem BioAssay (NCI).

About 83,000 compounds went through this panel and 20% of them were active in at least one assay; those are over-represented in the sample as a whole.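 Compound tested at a single concentration for 48 hours in 96-well plates; a percent growth value below 10 was scored as active.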 A number with no mark means an inactive call. Calls of active or inactive are those of the source.

Test in all cases: NCI-60 one-dose screen, 48 h (100 = growth as untreated, 0 = no growth, -100 = all killed)
Details in all cases: 10 µM unless noted

The subject of experiment [1] is DU-145 prostate.
In experiment [2] the test system is K-562 leukemia.
Experiment [3] relates to MALME-3M melanoma.
For experiment [4], the system named is MDA-MB-231 breast.
Experiment [5] concerns RXF 393 renal.
The subject of experiment [6] is SF-268 CNS.
Experiment [7] concerns SF-295 CNS.
Experiment [8] concerns SF-539 CNS.
Experiment [9] relates to UACC-257 melanoma.
Experiment [10] relates to M14 melanoma.
The subject of experiment [11] is HCT-15 colon.
The subject of experiment [12] is HT29 colon.
For experiment [13], the system named is SNB-75 CNS.
The test system of experiment [14] is SNB-19 CNS.
The test system of experiment [15] is U251 CNS.
For experiment [16], the system named is PC-3 prostate.
For experiment [17], the system named is SK-MEL-5 melanoma.
In experiment [18] the test system is UACC-62 melanoma.
Experiment [19] has as its system LOX IMVI melanoma.
The subject of experiment [20] is SK-MEL-28 melanoma.

Regarding `COc1ccc(-c2nc(/C=C3\SC(=NCc4ccccc4)NC3=O)c3ccccn23)cc1`, the growth is -88.6% (active) in experiment [1]; 18.4% in experiment [2]; -33.1% (active) in experiment [3]; -13.9% (active) in experiment [4]; -86.7% (active) in [5]; -37.4% (active) in [6]. Moreover, the growth in experiment [7] was 17.5%; in [8], -43.4% (active); in experiment [9] it was -17% (active); in experiment [10], -95.7% (active); in [11], 0.0387% (active); in [12], -70.4% (active). Moreover, the growth in experiment [13] was -46.8% (active); in [14], 16%; in [15], -43.6% (active); in experiment [16] it was 13.7%; in experiment [17], -78.4% (active); in experiment [18] it was -49.7% (active). Moreover, the growth in experiment [19] was -76.4% (active); in experiment [20], -43.9% (active).
Turning to `CC1(C)CC2=C3C=C[C@@H]4[C@@]5(C)CCC(=O)C(C)(C)[C@@H]5CC[C@@]4(C)[C@]3(C)CC[C@@]2(C(=O)O)CC1=O`, the growth was 97.2% in experiment [1]; 92.1% in experiment [2]; 39.1% in [3]; 75.3% in experiment [4]; 54.8% in [5]; 53.3% in [6]. Moreover, the growth is 75.3% in experiment [7]; 65.7% in experiment [8]; 43.2% in experiment [9]; 46.8% in experiment [10]; 57.2% in [11]; 50.4% in [12]. In addition, the growth was 10% in experiment [13]; 96.5% in [14]; 61.2% in [15]; 74.3% in [16]; 55.2% in experiment [17]; 64% in [18]. Further, the growth in experiment [19] is 87.2%; in [20] it was 46.5%.
As for `O=C1N[C@@H]2NC(=[N+]3CCOCC3)N[C@@H]2N1`, the growth in experiment [1] is 114%; in experiment [2] it was 98.6%; in experiment [3] it was 92.9%; in experiment [4] it was 103%; in [5] it was 116%; in experiment [6] it was 100%. Besides, the growth in experiment [7] was 99.9%; in [8], 98.2%; in experiment [9], 109%; in experiment [10] it was 102%; in experiment [11], 104%; in experiment [12], 110%. Also, the growth was 94.5% in [13]; 96% in experiment [14]; 97.2% in experiment [15]; 106% in experiment [16]; 101% in experiment [17]; 90.1% in experiment [18]. Moreover, the growth is 98.3% in experiment [19] and 101% in experiment [20].
In the case of `CC(C)=CCC[C@](C)(O)[C@H]1CC[C@]2(C)[C@@H]1CC[C@@H]1[C@@]3(C)Cc4nccnc4C(C)(C)[C@@H]3CC[C@]12C`, the growth in experiment [1] was 70.9%; in experiment [2], 63.2%; in experiment [3] it was 66.4%; in [4] it was 74.4%; in [5], 94.3%; in experiment [6], 86.5%. Moreover, the growth in experiment [7] was 95.2%; in experiment [8], 76.3%; in experiment [9] it was 75.7%; in experiment [10], 71.4%; in experiment [11], 70.4%; in [12] it was 42%. In addition, the growth in experiment [13] is 91.6%; in [14], 94%; in experiment [15], 78.2%; in experiment [16] it was 44.6%; in [17], 65.8%; in experiment [18] it was 66.9%. The growth in [19] was 83.7%; in experiment [20], 95.6%.
In the case of `CN1CCN(Cc2ccc(NC(=O)c3cncc(C#Cc4cnc(N)c5ccccc45)c3)cc2C(F)(F)F)CC1`, the growth in experiment [1] is -97.6% (active); in experiment [2] it was -13.3% (active); in [3], -88.6% (active); in [4] it was -86.2% (active); in [5], -96.2% (active); in experiment [6] it was -61.1% (active). Besides, the growth in experiment [7] was -87.4% (active); in experiment [8], -97.8% (active); in experiment [9] it was -90.1% (active); in experiment [10], -79.3% (active); in experiment [11] it was -82.8% (active); in [12], -14.5% (active). For the same molecule, the growth in [13] was -73% (active); in experiment [14] it was -78.5% (active); in experiment [15], -98.5% (active); in [16], -53.1% (active); in experiment [17] it was -98.1% (active); in experiment [18], -91.4% (active). In addition, the growth in experiment [19] was -92.1% (active); in experiment [20], -92.9% (active).
With `CSc1nnc(-c2cnn3c2NC(c2ccccc2)C3)n1-c1ccc(C(F)(F)F)cc1` (stereo not given), the growth in experiment [1] was 85.1%; in experiment [2], 3.03% (active); in experiment [3], 69.8%; in [4] it was 64.8%; in [5], 79.1%; in experiment [6] it was 65.1%. Besides, the growth in experiment [7] is 32%; in experiment [8], 80.3%; in experiment [9], 51.4%; in experiment [10] it was 54.3%; in [11], 35.1%; in experiment [12] it was 28.4%. The growth in experiment [13] is 66.7%; in experiment [14], 66.9%; in experiment [15] it was 58%; in experiment [16], 46.3%; in experiment [17] it was 31.3%; in experiment [18], 40.3%. In addition, the growth was 61.3% in [19] and 71.7% in experiment [20].
Turning to `CCN(c1ccc(Cl)cc1)c1nc(-c2ccc([N+](=O)[O-])cc2)cs1`, the growth in experiment [1] is 103%; in experiment [2], 88.9%; in [3] it was 80.5%; in [4], 90.6%; in experiment [5], 113%; in experiment [6] it was 110%. Moreover, the growth in [7] is 100%; in experiment [8], 99.6%; in experiment [9] it was 104%; in [10], 99.7%; in experiment [11] it was 98.1%; in experiment [12] it was 91%. The growth in experiment [13] was 96.8%; in experiment [14], 95.4%; in experiment [15], 102%; in [16] it was 92.6%; in [17] it was 99.7%; in [18] it was 79.8%. Also, the figures for the growth in experiment [19] and in experiment [20] were 93% and 105%, respectively.
